Each molecule was assayed on CDC2L2. Conditions: concentration: 1 μM,replicates: in singlicate; n = 1.
For `Cc1n[nH]c2ccc(-c3cc(OC[C@@H](N)Cc4ccccc4)cnc3-c3ccoc3)cc12.O=C(O)C(F)(F)F.O=C(O)C(F)(F)F` [GSK507358], the “%Inh” value was 0%.
With `CC(C)Nc1cc(-c2ccc3c(N)n[nH]c3c2)nc(N)n1` [GSK2221681] the “%Inh” value was 0%.
In the case of `CNC(=O)c1ccccc1Sc1ccc2c(/C=C/c3ccccn3)n[nH]c2c1`, the “%Inh” value is reported as 0%.
For `Cl.Cl.NC[C@H](Cc1ccc(C(F)(F)F)cc1)NC(=O)c1cc(Br)c(-c2ccnc3[nH]ccc23)s1` [GSK1487252], the “%Inh” value was 0%.
For `Cl.Cl.Nc1nc(-c2ccc3c(N)n[nH]c3c2)cc(N2CCCC(NC(=O)c3ccccc3)C2)n1` (stereo not drawn) [GSK2286775], the “%Inh” value was 31%.
`O=C(NCCCN1CCOC1=O)c1cnc(NCc2cc(Cl)ccc2Cl)nc1NC1CCCC1` was tested, and the “%Inh” value was 0%.
`CN(C)CC(O)COc1ccc(Nc2nccc(-c3cnn4nc(N5CCOCC5)ccc34)n2)cc1` (stereo not drawn) [GW767488] was tested, and the “%Inh” value was 41%.
With `Cc1ccc(-n2nc(C(C)(C)C)cc2NC(=O)Nc2ccc(OCCN3CCOCC3)c3ccccc23)cc1` [GW839464] the “%Inh” value was 13%.
In the case of `Cc1cc(C(=O)Nc2ccc(Oc3ccc4nc(NC(=O)C5CC5)cn4n3)cc2)nn1-c1ccccc1`, the “%Inh” value is reported as 6%.
With `C=CC(=O)Nc1cc2c(Nc3ccc(F)c(Cl)c3)ncnc2cc1OCCCN1CCOCC1` [GW781483] the “%Inh” value was 0%.
`Cc1cc2cn[nH]c2cc1-c1cccc2c(N)c(C(N)=O)nnc12` was tested, and the “%Inh” value was 32%.
For `C[C@@H]1CCN(C(=O)CC#N)C[C@@H]1N(C)c1ncnc2[nH]ccc12`, the “%Inh” value was 0%.
In the case of `CC(C)N1C(=O)Cc2cc(Nc3ncc(C(F)(F)F)c(NCc4cccc(S(C)(=O)=O)c4)n3)ccc21`, the “%Inh” value is reported as 3%.
`C[C@H]1Oc2cc(cnc2N)-c2c(nn(C)c2C#N)CN(C)C(=O)c2ccc(F)cc21` was tested, and the “%Inh” value was 18%.
For `Cc1occc1-c1nc(N)c(OC[C@@H](N)Cc2c[nH]c3ccccc23)cc1-c1cc2c(C)n[nH]c2cn1` [GSK1660450], the “%Inh” value was 0%.
In the case of `Cc1ccc2c(-c3ccncc3)c(-c3ccc(F)cc3)nn2c1.Cl` [GW461484], the “%Inh” value is reported as 10%.
With `CCN(CC)CCCCNc1ncc2cc(-c3c(Cl)cccc3Cl)c(NC(=O)NC(C)(C)C)nc2n1` the “%Inh” value was 0%.
`CCN(CC)CCOc1ccc(Nc2ncc3cc(-c4c(Cl)cccc4Cl)c(=O)n(C)c3n2)cc1` [SB-601273] was tested, and the “%Inh” value was 43%.
`NC(=O)c1cc(-c2ccccc2)cc2c(C3CCNCC3)c[nH]c12` [GSK301362] was tested, and the “%Inh” value was 17%.
`CCn1c(-c2nonc2N)nc2c(C#CC(C)(C)O)nc(OCCN)cc21.Cl.Cl` [GSK902056] was tested, and the “%Inh” value was 3%.
With `O=C(NCCNc1ccnc(NCc2ccc(F)cc2)n1)c1cc2ccccc2s1` [GSK1379944] the “%Inh” value was 0%.
In the case of `Cl.Oc1cc(-c2nc(-c3ccccc3)[nH]c2-c2ccncc2)ccc1Cl` [SB-386023], the “%Inh” value is reported as 0%.
`COc1ccc(C[C@@H](CN)NC(=O)c2cc(Br)c(-c3ccnc4[nH]ccc34)s2)cc1.Cl.Cl` [GSK1389063] was tested, and the “%Inh” value was 0%.
With `Cl.Cl.NC[C@H](CC1CCCCC1)NC(=O)c1cc(Br)c(-c2ccnc3[nH]ccc23)s1` [GSK1581427] the “%Inh” value was 0%.
For `CN(C)CCOc1ccc(-c2cc(-c3c[nH]nc3-c3ccccn3)ccn2)cc1` [GW835314], the “%Inh” value was 9%.
`C[C@@H](Oc1cc(-c2cnn(C3CCNCC3)c2)cnc1N)c1c(Cl)ccc(F)c1Cl` was tested, and the “%Inh” value was 55%.
`Nc1nc(Nc2ccccc2)cc(-c2ccc3c(N)n[nH]c3c2)n1` [GSK2225749] was tested, and the “%Inh” value was 0%.

The molecules below were run on T1, CDC2L5. Conditions: concentration: 1 μM,replicates: in singlicate; n = 1.
T1 construct: gene CDK13
For `Cc1n[nH]c2ccc(-c3cc(OC[C@@H](N)Cc4ccccc4)cnc3-c3ccoc3)cc12.O=C(O)C(F)(F)F.O=C(O)C(F)(F)F` [GSK507358], the “%Inh” value was 0%.
With `CC(C)Nc1cc(-c2ccc3c(N)n[nH]c3c2)nc(N)n1` [GSK2221681] the “%Inh” value was 0%.
With `CNC(=O)c1ccccc1Sc1ccc2c(/C=C/c3ccccn3)n[nH]c2c1` the “%Inh” value was 0%.
In the case of `Cl.Cl.NC[C@H](Cc1ccc(C(F)(F)F)cc1)NC(=O)c1cc(Br)c(-c2ccnc3[nH]ccc23)s1` [GSK1487252], the “%Inh” value is reported as 0%.
For `Cl.Cl.Nc1nc(-c2ccc3c(N)n[nH]c3c2)cc(N2CCCC(NC(=O)c3ccccc3)C2)n1` (stereo not drawn) [GSK2286775], the “%Inh” value was 0%.
`O=C(NCCCN1CCOC1=O)c1cnc(NCc2cc(Cl)ccc2Cl)nc1NC1CCCC1` was tested, and the “%Inh” value was 0%.
`CN(C)CC(O)COc1ccc(Nc2nccc(-c3cnn4nc(N5CCOCC5)ccc34)n2)cc1` (stereo not drawn) [GW767488] was tested, and the “%Inh” value was 50%.
`Cc1ccc(-n2nc(C(C)(C)C)cc2NC(=O)Nc2ccc(OCCN3CCOCC3)c3ccccc23)cc1` [GW839464] was tested, and the “%Inh” value was 0%.
In the case of `Cc1cc(C(=O)Nc2ccc(Oc3ccc4nc(NC(=O)C5CC5)cn4n3)cc2)nn1-c1ccccc1`, the “%Inh” value is reported as 0%.
For `C=CC(=O)Nc1cc2c(Nc3ccc(F)c(Cl)c3)ncnc2cc1OCCCN1CCOCC1` [GW781483], the “%Inh” value was 19%.
In the case of `Cc1cc2cn[nH]c2cc1-c1cccc2c(N)c(C(N)=O)nnc12`, the “%Inh” value is reported as 0%.
For `C[C@@H]1CCN(C(=O)CC#N)C[C@@H]1N(C)c1ncnc2[nH]ccc12`, the “%Inh” value was 0%.
In the case of `CC(C)N1C(=O)Cc2cc(Nc3ncc(C(F)(F)F)c(NCc4cccc(S(C)(=O)=O)c4)n3)ccc21`, the “%Inh” value is reported as 7%.
With `C[C@H]1Oc2cc(cnc2N)-c2c(nn(C)c2C#N)CN(C)C(=O)c2ccc(F)cc21` the “%Inh” value was 0%.
With `Cc1occc1-c1nc(N)c(OC[C@@H](N)Cc2c[nH]c3ccccc23)cc1-c1cc2c(C)n[nH]c2cn1` [GSK1660450] the “%Inh” value was 0%.
`Cc1ccc2c(-c3ccncc3)c(-c3ccc(F)cc3)nn2c1.Cl` [GW461484] was tested, and the “%Inh” value was 0%.
In the case of `CCN(CC)CCCCNc1ncc2cc(-c3c(Cl)cccc3Cl)c(NC(=O)NC(C)(C)C)nc2n1`, the “%Inh” value is reported as 9%.
In the case of `CCN(CC)CCOc1ccc(Nc2ncc3cc(-c4c(Cl)cccc4Cl)c(=O)n(C)c3n2)cc1` [SB-601273], the “%Inh” value is reported as 41%.
`NC(=O)c1cc(-c2ccccc2)cc2c(C3CCNCC3)c[nH]c12` [GSK301362] was tested, and the “%Inh” value was 0%.
In the case of `CCn1c(-c2nonc2N)nc2c(C#CC(C)(C)O)nc(OCCN)cc21.Cl.Cl` [GSK902056], the “%Inh” value is reported as 0%.
With `O=C(NCCNc1ccnc(NCc2ccc(F)cc2)n1)c1cc2ccccc2s1` [GSK1379944] the “%Inh” value was 0%.
With `Cl.Oc1cc(-c2nc(-c3ccccc3)[nH]c2-c2ccncc2)ccc1Cl` [SB-386023] the “%Inh” value was 1%.
For `COc1ccc(C[C@@H](CN)NC(=O)c2cc(Br)c(-c3ccnc4[nH]ccc34)s2)cc1.Cl.Cl` [GSK1389063], the “%Inh” value was 0%.
For `Cl.Cl.NC[C@H](CC1CCCCC1)NC(=O)c1cc(Br)c(-c2ccnc3[nH]ccc23)s1` [GSK1581427], the “%Inh” value was 0%.
For `CN(C)CCOc1ccc(-c2cc(-c3c[nH]nc3-c3ccccn3)ccn2)cc1` [GW835314], the “%Inh” value was 0%.
`C[C@@H](Oc1cc(-c2cnn(C3CCNCC3)c2)cnc1N)c1c(Cl)ccc(F)c1Cl` was tested, and the “%Inh” value was 0%.
With `Nc1nc(Nc2ccccc2)cc(-c2ccc3c(N)n[nH]c3c2)n1` [GSK2225749] the “%Inh” value was 0%.
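Further: KINOMEscan kinase panel screen.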
